The structures appear in SMILES notation. Compounds without any hit were thinned out: in the full panel of roughly 83,000, 20% have a hit.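 Cell lines were cultured in 96-well plates, exposed to a single compound concentration, and assessed for percent growth 48 hours later.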 Activity calls are given as the source filed them.

In the experiment the test system is HCC-2998 colon. The experiment is described as follows: NCI-60 one-dose screen, 48 h (100 = growth as untreated, 0 = no growth, -100 = all killed). As to conditions: 10 µM unless noted. As to the method: Growth inhibition of the HCC-2998 human tumor cell line is measured as a screen for anti-cancer activity. Cells are grown in 96 well plates and exposed to the test compound for 48 hours. Compounds are tested at a single concentration, which is 10^-5 M for most compounds. The reported endpoint is percent growth (GI% or GIPRCNT), where numbers from 0 - 100% represent growth inhibition, and numbers from -100% - 0 represent cell death. For example, a value of 40 represents 60% growth inhibition. A value of 0 means no net growth occurred over the course of the experiment. A value of -40 indicates 40% of cells at the beginning of the experiment died by the end of the experiment. A value of -100 means all cells are dead at the end of the experiment.
NCI-60 Human Tumor Cell Lines Screen was performed using the standard one-dose NCI protocol, which is described in more detail at https://dtp.cancer.gov/discovery_development/nci-60/default.htm.
Compounds with GIPRCNT values below 10 were considered active. Activity score was based on GIPRCNT using the following formula: […]
Score is 0 for GIPRCNT values of 100 or above, 50 for GIPRCNT values of 0, and 100 for GIPRCNT values of -100.
As for `Cc1[nH]n(-c2ccccc2)c2nc3nncc3c(-c3ccc(Cl)cc3)c12`, the growth is 109% (inactive).
Then `CSc1nc2sc3c(c2c(=O)n1-c1ccc(C(C)C)cc1)CCC(=O)C3`, with 16.5% (inactive); and `CC/C=C\C[C@H](F)C/C=C1/C(=O)C=C[C@@H]1C/C=C\CCCC(=O)OC`, with 9.38% (active).
`O=C1CCc2c(sc3[nH]c(=S)n(Cc4ccccc4)c(=O)c23)C1`: the growth was 23.9% (inactive).
Then `Cc1sc2nc3[nH]/c(=C\c4ccc(Cl)cc4)c(=O)n3c(=O)c2c1C`, with 107% (inactive); and `COC1C/C(=N\O)C2OC(c3ccccc3)OCC2O1` (stereo not given), with 110% (inactive); and `CN1CCN(Cc2ccc(NC(=O)c3cncc(C#Cc4cnc(N)c5cccnc45)c3)cc2C(F)(F)F)CC1`, with 30.2% (inactive).
Then `COc1ccc(-c2cc(=O)[nH]c3c(OC)c4ccccc4c(OC)c23)cc1`, with 0.772% (active).
Then `COc1ccc(S(=O)(=O)NCCNc2nccc(-c3c(-c4cccc([N+](=O)[O-])c4)nc4sccn34)n2)cc1`, with 128% (inactive); and `CCCCNP1(NCCCC)=NP(NCCCC)(NCCCC)=NP(NCCCC)(NCCCC)=NP(NCCCC)(NCCCC)=N1`, with -24.9% (active); and `Cc1cc2cc3cc(C)c(N(C)C)cc3[n+](C)c2cc1N(C)C`, with 25.6% (inactive).
On to `CC1(C)OCC2OC3(C(=O)O)OC(C)(C)OC3C2O1` (stereo not given), for which the growth was 102% (inactive).
Then `COc1cccc(-c2nc3sccn3c2-c2ccnc(NCCCNS(=O)(=O)c3ccc(Cl)cc3)c2)c1`, with 66.5% (inactive).
Then `O=C1C(Cl)=C(Cl)C(=O)c2c1nc1n2CCCC1`, with 52.5% (inactive); and `NC(=S)N/N=C/c1ccc(OCc2ccccc2)cc1`, with 79.2% (inactive); and `COc1cnc2c(c1)C(=O)c1c-2n(CCCBr)c(=O)c2cc([N+](=O)[O-])ccc12`, with 13.7% (inactive).
Then `CCCCCC(=O)Oc1ccc(/C(=C(\C)c2ccccc2)c2ccc(OCCN(CC)CC)cc2)cc1`, with 88.1% (inactive); and `CC1(C)CC(=O)C(c2c(-c3ccccc3)[nH]c3[nH]c(=S)[nH]c(=O)c23)=C(O)C1`, with 108% (inactive); and `COc1ccc(/C=C2\N=C3SC=C(N)N3C2=O)cc1`, with 40.9% (inactive).
Take `O=C1C=CC(=O)N1c1ccc(Cc2ccc(N3C(=O)C=CC3=O)cc2)cc1`: the growth is 102% (inactive).
Then `CC(C)c1c(C(=O)Nc2ccccc2)c(-c2ccccc2)c(-c2ccc(F)cc2)n1CC[C@@H]1CC=CC(=O)O1`, with -69.8% (active); and `COc1ccc(-c2cc(NC(=O)Nc3ccc(O)cc3)no2)cc1`, with 82.7% (inactive).
Then `O=C(Nc1ccc(Oc2ccc(F)cc2)c(Cl)c1)c1cccnc1`, with 91.2% (inactive).
Then `O=[N+]([O-])c1c(F)cccc1Nc1cccc(F)c1`, with 102% (inactive); and `COc1ccc(-c2cc(-c3ccc(N(C)C)cc3)nc(NC(=O)c3ccncc3)n2)cc1`, with 100% (inactive); and `CC(C)[C@H]1COC(=O)N1[C@@H]1C(=O)N([C@@H](CCC(=O)N2CCN(C3CCCC3)CC2)C(=O)N[C@@H]2CCCc3ccccc32)[C@@H]1/C=C/c1cccc(Br)c1`, with 30.8% (inactive).
As for `CC/C=C\C[C@H](F)C/C=C1/C(=O)C=C[C@@H]1C/C=C\CCCC(=O)O`, the growth was 81.9% (inactive).
Then `CCOC(=O)N1CCN(c2nc(Nc3cc(C)[nH]n3)c3ccccc3n2)CC1`, with 69% (inactive); and `CC/C(Cc1ccccc1)=C(\c1ccc(OCCN2CCCC2)cc1)c1ccc(OC(C)=O)cc1`, with 56.3% (inactive).
Then `CCN(CC)CCCC(C)Nc1ccnc2c(OC)cccc12` (stereo not given), with 115% (inactive); and `Brc1cccc(-c2cc(-c3ccc4c(c3)OCCO4)[nH]n2)c1`, with 44.6% [25 µM] (inactive); and `Cc1cc(Nc2nc(N3CCN(C)CC3)nc3ccccc23)n[nH]1`, with 87.6% (inactive).
Turning to `C/C(Cc1ccc(Cl)cc1)=C(\c1ccc(OCCN2CCCCCC2)cc1)c1ccc(OC(=O)C2CCCCC2)cc1`, the growth was 10.4% (inactive).
As for `COc1c(Cl)cc(Cl)cc1Cl`, the growth was 118% (inactive).
Then `C=C1CCC2C3(C)COC(c4cccc(Cl)c4)OC3CCC2(C)C1/C=C/C1=CCOC1=O` (stereo not given), with 39.9% (inactive).
As to `O=C1CC(c2nc3ccccc3[nH]2)CN1C1CCCCC1` (stereo not given), the growth was 98.7% (inactive).
Then `CCCCCn1cnc2c(=S)nc[nH]c21`, with 122% (inactive); and `Cc1cc(Nc2nc(N3CCOCC3)nc3ccccc23)n[nH]1`, with 83.4% (inactive).
Then `NS(=O)(=O)N(c1cc(C(F)(F)F)cc(C(F)(F)F)c1)C1CCN(Cc2ccc(F)cc2)CC1`, with -50.4% (active).
For `O=c1c2cccc3c(NC4CCCCC4)ccc(c32)c2nc3ccccc3n12`, the growth was 51.7% (inactive).

The values are drawn from PubChem BioAssay (NCI).
